Results as given in PubChem BioAssay (Tox21).
Records with an inconclusive call do not appear. The source made the active and inactive calls. Calls follow the shape of the dose curve; as a rule, active = well fitted curve in the direction sought with a large enough effect in the repeat runs; inconclusive = weak or mixed curves; inactive = no such curve, though single readings can be large; an effect the other way counts as inactive or inconclusive.

What was measured:
[1] = A CellTox Green Cytotoxicity Assay to monitor cytotoxicity in HepG2 cells - 24 hour (AID 1224878); also: nearly all actives have a fitted effect of over 45% in size
Method in brief: (§1)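 Cytotoxicity was tracked as dead-cell DNA fluorescence in HepG2 cells treated with test compounds at 37 C; each time-point value comes from one kinetic series spanning 0, 8, 16, 24, 32 and 40 h.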

[2] = A CellTox Green Cytotoxicity Assay to monitor cytotoxicity in HepG2 cells - 40 hour (AID 1224879); also: nearly all actives have a fitted effect of over 40% in size; also: potency is read from the fitted curve at half-maximal effect
Method in brief: as §1

[3] = qHTS RealTime-Glo MT Cell Viability Assay in HEK293 cells - 0 hour (AID 1224880); also: top concentration of the series differs between compounds; nearly all actives have a fitted effect of over 45% in size
Method in brief: (§2)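 Kinetic, non-lysing viability readout. Seed HEK293 (600/well) with reagent, incubate 5 h at 37 C/5% CO2, pin 23 nL compound in DMSO, incubate at 37 C, read luminescence at 0, 8, 16, 24, 32, 40 h.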

[4] = A CellTox Green Cytotoxicity Assay to monitor cytotoxicity in HEK293 cells - 32 hour (AID 1224881); also: nearly all actives have a fitted effect of over 40% in size; also: potency is read from the fitted curve at half-maximal effect
Method in brief: (§3)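 Real-time, in one plate: 600 HEK293 cells/well with dead-cell DNA dye, pinned compound after 5 h, 37 C incubation over 40 h; viable cells give no appreciable fluorescence.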

[5] = A CellTox Green Cytotoxicity Assay to monitor cytotoxicity in HepG2 cells - 0 hour (AID 1224882); also: nearly all actives have a fitted effect of over 35% in size
Method in brief: as §1

[6] = A CellTox Green Cytotoxicity Assay to monitor cytotoxicity in HEK293 cells - 8 hour (AID 1224884); also: nearly all actives have a fitted effect of over 35% in size
Method in brief: as §3

[7] = qHTS RealTime-Glo MT Cell Viability Assay in HepG2 cells - 16 hour (AID 1224885); also: nearly all actives have a fitted effect of over 50% in size
Method in brief: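 qHTS, HepG2, 600 cells/well, RealTime-Glo (NanoLuc + prosubstrate) added with cells; 5 h preincubation; DMSO compound addition; 37 C; luminescence at 0/8/16/24/32/40 h.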

[8] = qHTS RealTime-Glo MT Cell Viability Assay in HEK293 cells - 24 hour (AID 1224886); also: nearly all actives have a fitted effect of over 50% in size; also: potency is read from the fitted curve at half-maximal effect
Method in brief: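 Assay medium contained NanoLuc luciferase plus cell-permeant prosubstrate, added with HEK293 cells at 600 cells/well. After 5 h at 37 C/5% CO2 compounds were added; plates stayed at 37 C for 40 h with serial luminescence reads.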

[9] = qHTS RealTime-Glo MT Cell Viability Assay in HEK293 cells - 8 hour (AID 1224887); also: top concentration of the series differs between compounds; nearly all actives have a fitted effect of over 50% in size
Method in brief: as §2

[10] = A CellTox Green Cytotoxicity Assay to monitor cytotoxicity in HepG2 cells - 32 hour (AID 1224883); also: nearly all actives have a fitted effect of over 50% in size
Method in brief: as §1

Measured: Potency

O=NN(CCCl)C(=O)NC1CCCCC1
inactive: [1] | [2] | [3] | [4] | [5] | [6] | [7] | [8] | [9]

CN(C)CCCO[C@@H]1[C@H]2OC(C)(C)O[C@H]2O[C@@H]1C(O)CO (stereo partly specified)
inactive: [1] | [2] | [3] | [4] | [5] | [10] | [6] | [7] | [8] | [9]

CN(C)CCOC(=O)C(c1ccccc1)C1(O)CCCC1 (stereo unspecified)
inactive: [1] | [2] | [3] | [4] | [5] | [10] | [6] | [7] | [8] | [9]

CCO[Si](CC)(OCC)OCC
inactive: [1] | [2] | [3] | [4] | [5] | [10] | [6] | [7] | [8] | [9]

OCC(O)CN1CCN(c2ccccc2)CC1 (stereo unspecified)
inactive: [1] | [2] | [3] | [4] | [5] | [10] | [6] | [7] | [8] | [9]

COc1cc2c(cc1OC)C(=O)C(CC1CCN(Cc3ccccc3)CC1)C2 (stereo unspecified)
active: [2] 21.3 µM | [8] 21.3 µM
inactive: [1] | [3] | [4] | [5] | [6] | [7]

c1ccc(B(c2ccccc2)c2ccccc2)cc1
inactive: [1] | [2] | [3] | [4] | [5] | [10] | [6] | [7] | [9]

O=C(CN1CCNCC1)NC1CCCCC1
inactive: [1] | [2] | [3] | [4] | [5] | [10] | [6] | [7] | [8] | [9]

CCC(C)OC(C)CC (stereo unspecified)
inactive: [1] | [2] | [3] | [4] | [5] | [10] | [6] | [7] | [8] | [9]

O=C1CCC(=O)N1Cl
inactive: [1] | [2] | [3] | [4] | [5] | [10] | [6] | [7] | [8] | [9]

CC(C)Nc1ccccc1
inactive: [1] | [2] | [3] | [4] | [5] | [10] | [6] | [7] | [8] | [9]

CC(C)(C)NC[C@H](O)COc1cccc2c1CCCC2=O
inactive: [1] | [2] | [3] | [4] | [5] | [10] | [7] | [8] | [9]

CCCCSCCCC
inactive: [1] | [2] | [3] | [4] | [5] | [10] | [6] | [7] | [8] | [9]

O=C(O)CCCCCC(=O)O
active: [4] 22 µM
inactive: [1] | [2] | [3] | [5] | [10] | [7] | [8] | [9]

Cc1ccc2c(c1)C(=O)c1ccccc1C2=O
inactive: [1] | [2] | [3] | [4] | [5] | [6] | [7] | [8] | [9]

Cc1ccnc(N)c1
inactive: [1] | [2] | [3] | [4] | [5] | [10] | [6] | [7] | [8] | [9]

CN1CCOC(c2ccccc2)c2ccccc2C1 (stereo unspecified)
inactive: [1] | [2] | [3] | [4] | [5] | [10] | [6] | [7] | [8] | [9]

CC(C)=CCC[C@@](C)(O)[C@H]1CC=C(C)CC1
inactive: [1] | [2] | [3] | [4] | [5] | [6] | [7] | [8] | [9]

CC(=O)c1cc(C)oc1C
inactive: [1] | [2] | [3] | [4] | [5] | [6] | [7] | [8] | [9]
